Source: PubChem (The Scripps Research Institute Molecular Screening Center)
TEAD-YAP inh = TEAD-YAP interaction inhibition; HEK-TIYL cells, TEAD-Gal4/YAP UAS-luciferase luminescence; inhibition, % at 9.12 µM; 640,000 tested, 1.4% active; AID 1259422; in the data active means inhibition above about 32%
GPR151 ag = human GPR151 activation. Q8TDV0. activation, % at 11.2 µM. 650,000 tested, 1% active. AID 1508602. PathHunter beta-arrestin GPR151 cells, luminescence; in the data active means activation above about 4.9%
Target sequence (Q8TDV0 whole entry, looked up): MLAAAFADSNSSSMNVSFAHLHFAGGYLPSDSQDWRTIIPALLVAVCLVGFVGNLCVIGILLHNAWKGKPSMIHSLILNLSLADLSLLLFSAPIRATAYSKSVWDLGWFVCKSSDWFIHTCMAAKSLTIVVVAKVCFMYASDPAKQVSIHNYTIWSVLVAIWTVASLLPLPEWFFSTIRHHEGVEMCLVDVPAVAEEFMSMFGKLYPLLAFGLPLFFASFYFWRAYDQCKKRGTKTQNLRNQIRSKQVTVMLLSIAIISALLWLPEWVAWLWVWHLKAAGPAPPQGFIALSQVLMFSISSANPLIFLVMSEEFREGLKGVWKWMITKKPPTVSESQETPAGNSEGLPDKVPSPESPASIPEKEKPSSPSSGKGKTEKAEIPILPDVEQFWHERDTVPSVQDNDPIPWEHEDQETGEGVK
FBW7 activator = human FBW7 E3 ligase activation, primary screen. Q969H0. AlphaScreen FBW7–phospho-cyclin E peptide binding, activator screen. normalized activity (activation), % at 26.1 µM. 650,000 tested, 0.13% active. AID 1259310; in the data active means normalized activity above about 1.9%;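 further: purified mutant Fbw7 with reduced substrate affinity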
MITF primary = inhibitors of human MITF. O75030. AlphaScreen MITF homodimerization, bead proximity signal. inhibition, % at 2.6 µM. 650,000 tested, 0.91% active; in the data active means inhibition above about 50%
GPR151 confirm = confirmation of human GPR151 activators; 6,700 tested, under 10 active; activation, % at 11.2 µM; AID 1508609; shares compounds with GPR151 ag; GPR151 PathHunter beta-arrestin cells, luminescence, 90 min; % of EA-reagent control over plate median;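 active means mean percent activation across replicates above the confirmation screen cutoff of 4.91%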
GPR119 ag = GPR119 activation, counter-screen for GPR151 activators | shares compounds with GPR151 ag | GPR119 PathHunter beta-arrestin cells, luminescence, 90 min; 0 = compound-well median, 100 = enzyme-acceptor control | activation, % at 11.2 µM | 6,700 tested, 0.3% active | AID 1508611;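 active means mean percent activation in the counterscreen above 29.09%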;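 further: counterscreen on off-target GPR119 to flag nonselective hits from the GPR151 activator screen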
Of the large screens only hits and unclear results are named; the others gave an inactive call (follow-up assays come after a bar, where shown); ! = a repeat was not active. Most compounds without a hit are left out; they make up all but 3.4% or so of the library.

Cc1ccoc1C(=O)NCC1Cc2cc(-c3cnccn3)cc(Cl)c2O1 (centres undefined)	none
COc1ccc(/C=C2/NC(=O)N(c3cccc(Cl)c3)C2=O)cc1	none
COc1cccc(-c2nc(C3CCCN3C(=O)CCCC(=O)O)n3ccccc23)c1 (centres undefined)	GPR151 ag 5.7 | GPR151 confirm inactive | GPR119 ag inactive
CCOC(=O)C(C)N1C(=O)S/C(=C/c2cc(Cl)cc(OC)c2O)C1=O (centres undefined)	GPR151 ag 6.7 | GPR151 confirm inactive | GPR119 ag inactive
Brc1ccc(Nc2cccnc2)nc1	GPR151 ag 11 | GPR151 confirm inactive | GPR119 ag inactive
COC(=O)C[n+]1csc2ccccc21	GPR151 ag 7.8 | GPR151 confirm inactive | GPR119 ag inactive
CN1C(=O)N(CC(=O)NCCc2ccccc2)C(=O)C12CCCCC2	none
CC(=O)NS(=O)(=O)c1ccc(NC(=O)Nc2ccc(Cl)cc2)cc1	GPR151 ag 7.4 | GPR151 confirm inactive | GPR119 ag inactive
CCSc1ccccc1C(=O)Nc1cccnc1	none
Cc1ccccc1C(=O)Nc1cccc(-c2nc3cc(Cl)ccc3o2)c1	none
COc1cc2c(cc1/C=C1/NC(=O)N(c3cccc(Cl)c3)C1=O)OCO2	GPR151 ag 8.5 | GPR151 confirm inactive | GPR119 ag inactive
CCOC(=O)c1oc2ccccc2c1NC(=O)COc1ccccc1F	none
Cc1cnc(Nc2ccc(-n3ccnc3)cc2)nc1NCCN(C(C)C)C(C)C	GPR151 ag 7.0 | GPR151 confirm inactive | GPR119 ag inactive
Cc1nc2c(-c3ccccc3)c(C)nn2c(C)c1CCC(=O)Nc1ccccn1	GPR151 ag 5.0 | GPR151 confirm inactive | GPR119 ag inactive
Nc1nc(NC2CC2)cc(N2CCc3ccccc3C2)n1	none
Cc1ccc(/C=C2/SC(=S)N(CC(=O)Nc3ccccc3O)C2=O)cc1	GPR151 ag 7.3 | GPR151 confirm inactive | GPR119 ag inactive
O=C(OCc1cccc([N+](=O)[O-])c1)c1cc(Cl)ccc1O	GPR151 ag 7.2 | GPR151 confirm inactive | GPR119 ag inactive
COc1cc(NC(=O)c2ccccc2OC)c(C(=O)O)cc1OC	GPR151 ag 6.7 | GPR151 confirm inactive | GPR119 ag inactive
O=C1NN(c2ccccc2)C(=O)/C1=C\c1ccc(-c2ccc([N+](=O)[O-])cc2)o1	none
CC(=O)NCC(=O)NCC1Cc2cc(-c3cnccn3)cc(Cl)c2O1 (centres undefined)	GPR151 ag 4.9 | GPR151 confirm inactive | GPR119 ag inactive
COC(=O)c1ccc(NC(=O)C2CC2)cc1	GPR151 ag 6.3 | GPR151 confirm inactive | GPR119 ag inactive
CC1CC(=O)N(c2ccc(N3CCCCCC3)c([N+](=O)[O-])c2)C1=O (centres undefined)	none
COCCNCC(=O)Nc1nnc(C)s1	none
COc1ccc(C(/C=C2\N(C)c3ccccc3C2(C)C)C[N+](=O)[O-])cc1 (centres undefined)	none
Cc1cc(C)c2nc(SCC(=O)Nc3c[nH]c(=O)[nH]c3=O)c(C#N)cc2c1	none
O=C1NC(c2ccncc2)Nc2ccccc21 (centres undefined)	none
CC(=O)N/N=C(\C)CCc1ccc2c(c1)OCO2	none
CCC(CN1CCOCC1)NC(=O)c1cccc(-n2ncc3cc(Nc4c(Cl)cccc4Cl)ccc32)c1 (centres undefined)	none
CC1CCCC(C)N1c1nnc(NC(=O)c2csc3c2CCCC3)s1 (centres undefined)	GPR151 ag 5.8 | GPR151 confirm inactive | GPR119 ag inactive
CN(C)c1ccc(NC2CC(=O)N(c3cccc4ccccc34)C2=O)cc1 (centres undefined)	GPR151 ag 5.6 | GPR151 confirm inactive | GPR119 ag inactive
O=C(Cc1ccc(Cl)cc1)Nc1ccc(CN2CCOCC2)cc1	none
CCOC(=O)Cn1c(=O)oc2cc(S(=O)(=O)Nc3ccc(F)cc3F)ccc21	none
CCOC(=O)c1ccccc1NC(=O)CN(c1ccc(OC)c(Cl)c1)S(C)(=O)=O	none
Cc1ccccc1-c1nc(-c2ccc(Cl)cc2)no1	GPR151 ag 5.1 | GPR151 confirm inactive | GPR119 ag inactive
